HCV inhibitor – blocks hepatitis C virus; Huh7.5.1 HCVcc-Cre infection, luciferase reporter, 44 h; Potency, µM (series often up to 41.8 µM), for inactives: at the highest dose activity change, negative = inhibition, hits mostly inhibitors; 340,000 compounds, 3.4% hits; AID 651820; active means well fitted inhibition curve with a large enough effect; inconclusive means small, poorly fitted or top-dose-only effect, or another doubt; inactive means no such curve, though single readings can be large or run the other way; further: potency means the concentration at half of the fitted maximal effect
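Whole-lifecycle infectious HCVcc-Cre system; cells 1,000/well, compound then virus (~0.5 moi) added 4 h after plating, 44 h culture. Luciferase read 15 sec following 15 min substrate incubation, room temp.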
Lassa entry inh – inhibitors of Lassa virus binding or cell entry | Lassa virus pseudotype entry inhibition, cell reporter | Potency, µM (doses to about 37.9 µM), for the others: at the highest dose activity change, negative = inhibition, most hits filed as inhibitors | 300,000 compounds, 1.2% hits; calls by dose curve; tested in HEK293 cells; further: potency means the concentration at half of the fitted maximal effect; nearly all actives have a fitted effect of over 50% in size
FMDV inh – foot and mouth disease virus antiviral activity; 410,000 compounds, 1.2% hits; FMDV antiviral cell-based qHTS; Potency, µM (series often up to 57.9 µM), inactives show top-dose activity change, negative = inhibition, most hits filed as inhibitors; calls by dose curve; tested in HEK293T cells; further: read-out not given here; potency means the concentration at half of the fitted maximal effect; nearly all actives have a fitted effect of over 45% in size
Marburg entry inh – Marburg virus entry inhibition; Potency, µM (titrated, usually from 37.8 µM), inactives show top-dose activity change, negative = inhibition, actives largely listed as inhibitors; AID 540276; Marburg virus pseudotyped entry inhibition, cell reporter; 300,000 compounds, 1.8% hits; calls by dose curve; tested in HEK293 cells; further: potency means the concentration at half of the fitted maximal effect
HCMV inh – blocks human cytomegalovirus replication; HFF cells, HCMV-luciferase reporter, 72 h; stronger effect = lower value; activity change, negative = inhibition, % at 57.5 µM; 410,000 compounds, 4.5% hits; AID 1259415; in the data active means activity change below about -60%; inconclusive means no clear call, values can overlap the other calls; inactive means above about -39%
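After 16 h attachment at 37C, HFF cells received test compound and HCMV-luciferase (1 PFU/cell); reporter luminescence read 72 h later, data normalized against buffer-only and known inhibitor Salinomycin.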
An asterisk follows results filed as active; [ ] = dose if it differs, or a comment. Only some compounds are listed: those with a hit (about 7.9% of all), similar ones and a draw of the others. On the % scale 0 is the no-effect control and ±100 the full control effect.

For CCCC(Oc1ccc(Br)cc1)c1nc2c3cc(OC)c(OC)cc3nc(=S)n2[nH]1 (stereo unspecified) the results were HCV inhibitor inconclusive, Lassa entry inh -18%, FMDV inh 11%, Marburg entry inh inconclusive and HCMV inh -86*.
For O=C(Nc1ccc2c(c1)OCCO2)c1ccc(Br)cc1 the results were HCV inhibitor inconclusive, Lassa entry inh inconclusive, FMDV inh 2%, Marburg entry inh 4µM* and HCMV inh 17.
Screening Cc1nc2c3ccccc3nc(SCC(=O)c3ccc(Cl)cc3)n2n1 returned HCV inhibitor 25µM*, Lassa entry inh -10%, FMDV inh inconclusive, Marburg entry inh -26% and HCMV inh -40.
Screening CC1CCc2onc(C(=O)N3CCN(c4ccc(Cl)cc4)CC3)c2C1 (stereo unspecified) returned Lassa entry inh -26%[46.1 µM], FMDV inh -25% and HCMV inh -74*.
For C[C@@]12CCCO[C@@]13C=CC(=O)C=C3CCC2 the results were HCMV inh 17.
Cc1ccc2c(c1)nnn2C1CCN(CC(=O)N(c2ccccc2)c2ccccc2)CC1 was read as HCV inhibitor inconclusive, FMDV inh -18% and HCMV inh -70*.
`Cn1nc(C(F)(F)F)c(C#N)c1N1CCN(c2ccc(F)cc2)CC1` gave HCV inhibitor inconclusive, Lassa entry inh -9%, FMDV inh inconclusive, Marburg entry inh -17% and HCMV inh -73*.
For CC(=O)Nc1sc2c(c1C#N)CCCC2 the results were HCV inhibitor 11µM*, Lassa entry inh 7%, FMDV inh 38%, Marburg entry inh 20%[46.1 µM] and HCMV inh 49.
For CS(=O)(=O)CCNCc1nc(-c2ccc3ncnc(Nc4ccc(OCc5cccc(F)c5)c(Cl)c4)c3c2)cs1 the results were FMDV inh 9%.
Screening COc1cc(CN(C(=O)COc2ccc(Cl)cc2)c2ccccn2)cc(OC)c1OC returned Lassa entry inh 22%[46.1 µM], FMDV inh -9%, Marburg entry inh -13%[46.1 µM] and HCMV inh 6.
O=C(CN1C(=O)COc2ccccc21)NCCCN1CCCC1 was read as HCV inhibitor -10%, FMDV inh -16% and HCMV inh active.
For Nc1nonc1-n1nnc(C(=O)N/N=C/c2ccncc2)c1-c1ccccc1 the results were HCV inhibitor 15%, FMDV inh -17%, Marburg entry inh inconclusive and HCMV inh -14.
`O=c1cc(-c2ccc(O)c(O)c2)oc2c1ccc1ccccc12` gave HCV inhibitor inconclusive, FMDV inh inconclusive and HCMV inh 11.
For COc1ccc(-c2nc3cnc(N4CCOCC4)nc3n(C[C@H]3CCCO3)c2=O)cc1 the results were FMDV inh -10%.
CCOC(=O)c1c(NC(=O)COC(=O)c2ccc(C)s2)sc2c1CC(C)(C)NC2(C)C was read as HCV inhibitor inconclusive, Lassa entry inh inconclusive, FMDV inh -18%, Marburg entry inh inconclusive and HCMV inh 20.
COc1cccc(/C=N/Nc2cc(N3CCOCC3)ncn2)c1O was read as HCV inhibitor inconclusive, Lassa entry inh inconclusive, FMDV inh 1%, Marburg entry inh inconclusive and HCMV inh -99*.
`COC(=O)CSc1nc(C)cc(C(F)(F)F)c1C#N` gave HCV inhibitor 2%, Lassa entry inh 9%, FMDV inh 0%, Marburg entry inh -10%[46.1 µM] and HCMV inh -24.
CCOC(=O)C1CCN(CC(O)COc2ccc(S(=O)(=O)N3CCCC3)cc2[N+](=O)[O-])CC1 (stereo unspecified) was read as HCV inhibitor -6%, Lassa entry inh 10%, FMDV inh -7%, Marburg entry inh -4% and HCMV inh -14.
Cc1cccc(C(=O)OCC(=O)N(C)c2ccccc2)c1C was read as HCV inhibitor 3%, Lassa entry inh inconclusive, FMDV inh 5%, Marburg entry inh -10%[46.1 µM] and HCMV inh inconclusive.
For NS(=O)(=O)c1ccc(N=Nc2c(O)[nH]c3ccc(-c4cnco4)cc23)cc1 the results were Lassa entry inh 13µM*.

Source: PubChem
